{"source": "PubChem BioAssay (NCATS)", "note": "Records with an inconclusive call do not appear. Unmarked numbers belong to inactive results. Active and inactive are the calls of the source. The call rests on the fitted dose curve; in most records, active means well fitted inhibition curve with a large enough effect; inconclusive means small, poorly fitted or top-dose-only effect; inactive means flat fitted curve, though single readings scatter. On the % scale 0 is the no-effect control and ±100 the full control effect; potency means the concentration at half of the fitted maximal effect.", "data": [{"test_system": "HEK293", "test": "Cytotoxic Profiling of Annotated Libraries Using Quantitative High-Throughput Screening (AID 1296008); further: nearly all actives have a fitted effect of over 60% in size", "conditions": "Five cell lines viability, CellTiter-Glo ATP luminescence, 48-72 h; max response: active compounds read low", "outline": "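Cells exposed to compounds for 48 or 72 hr at 37 degrees Celsius. Viability read as ATP-coupled luminescence with CellTiter-Glo after 10 min at room temperature.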", "units": {"max response": "%"}, "values": [{"smiles": "C=C1CC[C@H]2[C@@](C)(CCC(O)[C@@]2(C)CO)[C@@H]1CCC1=CCOC1=O", "note": "(stereo not given in full)", "max response": 3.62}, {"smiles": "CC1CCCCN1S(=O)(=O)c1ccc(N2CCCC2=O)cc1", "note": "(stereo not given)", "outcome": "inactive"}, {"smiles": "CC(C)c1ccc2c(c1)C(=O)CC1[C@@](C)(C(=O)O)CCC[C@]21C", "note": "(stereo not given in full)", "max response": 3.51}, {"smiles": "C/C(=C\\CCC1(C)C2CCC(C2)C1(C)O)C(=O)O", "note": "(stereo not given)", "max response": -6.56}, {"smiles": "COC(C(=O)N1Cc2[nH]nc(NC(=O)c3ccc(N4CCN(C)CC4)cc3)c2C1)c1ccccc1", "note": "(stereo not given)", "Potency": "1640 nM (active)"}, {"smiles": "COC(=O)C[C@H]1C(C)(C)[C@H](OC(C)=O)C2CC3=C4CC(=O)O[C@@H](c5ccoc5)[C@]4(C)CCC3[C@@]1(C)C2=O", "note": "(stereo not given in full)", "max response": -19.9}, {"smiles": "CC(=O)O[C@@H]1[C@@H](O)[C@H](C)O[C@@H](O[C@H]2[C@@H]3C=CO[C@@H](O[C@@H]4O[C@H](CO)[C@@H](O)[C@H](O)[C@H]4O)[C@@H]3[C@@]3(CO)O[C@@H]23)[C@@H]1OC(=O)/C=C/c1ccccc1", "max response": 2}, {"smiles": "CC(C)C(=O)OC[C@H]1O[C@H](O[C@H]2O[C@H](CO)[C@@H](O)[C@H](O)[C@H]2O)[C@H](O)[C@@H](O)[C@@H]1O", "max response": 3.34}, {"smiles": "C[C@@H]1C(=O)OC[C@H]2C(C(=O)O)=C[C@@H]3CC(C)(C)C[C@]312", "max response": 4.25}, {"smiles": "CC1COC2(OC3CC4C5CC(O[C@@H]6O[C@H](C)[C@@H](O[C@@H]7O[C@@H](C)[C@H](O)[C@@H](O)[C@H]7O)[C@H](O)[C@H]6O)C6CC(O)CCC6(C)C5CCC4(C)C3C2C)C(O)C1", "note": "(stereo not given in full)", "max response": 3.68}, {"smiles": "N#Cc1cc(F)cc(-c2nc(-c3ccccn3)no2)c1", "max response": -8.23}, {"smiles": "CC/C=C/CC1=C(CCCCC(CCC(=O)O)OC(C)=O)CCC1=O", "note": "(stereo not given)", "max response": -16.2}, {"smiles": "Cc1cc2c(c(=O)[nH]1)OC(C(O)CC(C)C)O2", "note": "(stereo not given)", "max response": -7.89}, {"smiles": "CC(C)(O)C1CCC(C)(C2CCC3(C)C4CCC5C(C)(C(=O)OC6OC(CO)C(O)C(O)C6O)C(O)CC(O)C56CC46CCC23C)O1", "note": "(stereo not given)", "max response": 0.689}, {"smiles": "C/C=C(\\C)C(=O)O[C@H]1[C@@H](O[C@]2(COC(=O)CC(C)C)O[C@H](COC(=O)C(C)CC)[C@@H](OC(C)=O)[C@@H]2O)O[C@H](COC(C)=O)[C@@H](O)[C@@H]1O", "note": "(stereo not given in full)", "max response": 2.82}, {"smiles": "C=C[C@H]1[C@H](O[C@@H]2O[C@H](CO)[C@@H](O)[C@H](O)[C@H]2O)OC=C(C(=O)OC)[C@H]1CC(=O)O", "max response": 3.67}, {"smiles": "C/C=C1\\[C@H](O[C@@H]2O[C@H](CO)[C@@H](O)[C@H](O)[C@H]2O)OC=C(C(=O)OC)[C@H]1CC(=O)OC[C@H]1O[C@@H](OCCc2ccc(O)cc2)[C@H](O)[C@@H](O)[C@@H]1O", "max response": 0.429}, {"smiles": "C=CC1(C)C=C2C(=O)OC(=O)C3=C(CCCC3(C)C)C2(O)CC1", "note": "(stereo not given)", "max response": -14.3}, {"smiles": "COc1ccc(N(C)c2nc(C)nc3ccccc23)cc1", "Potency": "7.3 nM (active)"}, {"smiles": "Cc1cn(C2C=CC(CO)O2)c(=O)[nH]c1=O", "note": "(stereo not given)", "max response": -22.8}, {"smiles": "CC1(C)CC[C@]2(C(=O)O[C@@H]3O[C@H](CO)[C@@H](O)[C@H](O)[C@H]3O)CC[C@]3(C)C(=CCC4[C@@]5(C)C[C@@H](O)[C@H](O)[C@@](C)(CO)C5CC[C@]43C)C2[C@@H]1O", "note": "(stereo not given in full)", "max response": -3.93}, {"smiles": "C/C(=C\\C=C\\C(C)C1CCC2(C)C3CCC4C(C)(C)C(=O)CCC45CC35CCC12C)C(=O)O", "note": "(stereo not given)", "max response": -1.63}, {"smiles": "C=C1CC2C(C)(CCC(=O)O)C(C(C)(C)O)CCC2(C)C2C(=O)OC(C)(C(=O)OC)C(=O)C12C", "note": "(stereo not given)", "max response": 3.75}, {"smiles": "O=C(O)c1cccc(S(=O)(=O)N2CCc3ccccc3C2)c1", "max response": -4.38}, {"smiles": "Cc1cccc(-c2[nH]c(Cc3cccc(C(N)=O)c3)nc2-c2ccc3nccnc3c2)n1", "outcome": "inactive"}, {"smiles": "CCOC(=O)c1cc(C#N)c(N2CCC(C(=O)NS(=O)(=O)Cc3ccccc3)CC2)nc1C", "max response": -0.212}, {"smiles": "CC1=CC(=O)CC2C1(O)CCC(C)C21CC(c2ccoc2)OC1=O", "note": "(stereo not given)", "max response": -14.1}, {"smiles": "CC1CCC2(C=O)C(CO)=CCCC2C1(C)CC(=O)O", "note": "(stereo not given)", "max response": -8.27}, {"smiles": "CCOc1ccc(NC(=S)N2CCC(C(O)(c3ccccc3)c3ccccc3)CC2)cc1", "max response": -4.42}, {"smiles": "COc1ccc(/C=C/C(=O)O[C@@H]2[C@@H](O)[C@@H](O)[C@H](O[C@@H]3C=C(CO)[C@H]4[C@H](O[C@@H]5O[C@H](CO)[C@@H](O)[C@H](O)[C@H]5O)OC=C[C@H]43)O[C@H]2C)cc1O", "max response": -69.5}]}]}
